Measured values reported in PubChem BioAssay (EPA / NIEHS).
“And” between values parts separate entries of the source, which are not always exact repeats. Equal entries are not always repeated. Results filed as inconclusive are left out. Some structures have more than one record in an assay (separate samples or runs), and their calls can disagree. The source made the active and inactive calls. Rule for the calls: active = hit-call score of the fitted dose curve at least 0.9, where 1 is the maximum; inconclusive = response in the unintended direction; inactive = score below 0.9.

read-out: xenobiotic metabolism (CYP1A2), CYP1A2 (gene 1544); test: CLD_CYP1A2_6hr: CellzDirect (CLD) Gene Expression Assay for xenobiotic metabolism (CYP1A2) at 6 hours (AID 2283663);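 for AC50: potency is for induction meaning a rise in mRNA above DMSO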
Procedure: CLD_6hr is a cell-based, multiplexed-readout assay that uses hepatocyte, a human liver primary cell, with measurements taken at 6 hours after chemical dosing in a 96-well plate.CLD_CYP1A2_6hr is one of 16 assay component(s) measured or calculated from the CLD_6hr assay. It is designed to make measurements of mRNA induction, a form of inducible reporter, as detected with chemiluminescence signals by Quantitative Nuclease Protection Assay (qNPA) technology.Data from the assay component CLD_CYP1A2_6hr was analyzed at the endpoint, CLD_CYP1A2_6hr, in the positive analysis fitting direction relative to DMSO as the negative control and baseline of activity. Using a type of inducible reporter, gain-of-signal activity can be used to understand changes in the reporter gene as they relate to the gene CYP1A2. Furthermore, this assay endpoint can be referred to as a primary readout. To generalize the intended target to other relatable targets, this assay endpoint is annotated to the cyp intended target family, where subfamily is xenobiotic metabolism.
Human hepatocyte cultures were treated daily for two consecutive days with fresh dosing solutions containing appropriate concentrations of the 320 ToxCast chemicals (chemical identities were blinded to CellzDirect and other ToxCast collaborators), vehicle control (0.2% DMSO), and positive control inducers as summarized in Table 1. Due to the large number of treatment groups and chemicals examined, the ToxCast chemicals were divided into two groups (spanning two independent cultures of hepatocytes from separate donor preparations (Hu778: ToxCast plates 1 and 2; Hu776: ToxCast plates 3 and 4). Each preparation of human hepatocyte cultures was treated with respective vehicle control, medium only control, set of six positive controls/reference chemicals for the five hepatic receptor pathways, and a subset of eight of the ToxCast chemicals (indoxacarb, pyrithiobac-sodium, norflurazon, cyhalofop-butyl, methomyl, thiram, acetochlor, and propiconazole). These replicate data, coupled with internal replicates designed within the blinded ToxCast chemical library, provided additional data to evaluate interindividual differences between hepatocyte preparations and their potential impact on chemical profiles.Cell morphology and integrity were evaluated using phase-contrast microscopy as an indicator of hepatocyte cell health (Tyson & Green, 1987). Cultures for each treatment group (i.e., media, vehicle [0.2% DMSO], positive control inducers [multiple concentrations], and the ToxCast chemicals [multiple concentrations]) were observed and cell morphology was assessed relative to vehicle control cultures at each harvest time point (0, 6, 24, or 48 h). […] Images were evaluated at the conclusion of the study to assess changes in cell integrity and account for the effects of chemical exposure on uncharacteristic changes in concentration-dependent gene expression profiles. The results from these determinations of apparent cytotoxicity were annotated (yes/no) alongside the corresponding qNPA data for reference.At the conclusion of each treatment period, hepatocyte cultures (96-well) were washed with 1 volume of HBSS, lysed by addition of 25 ul ArrayPlate lysis buffer (HTG, Tucson, AZ), and 70 ul/well of Denaturation Oil, denatured by incubation at 95C for 10 min, and frozen at approximately -70C until analysis by nuclease protection assay (qNPA) (Roberts et al., 2007). For qNPA analysis, cell lysates were thawed at 50C for approximately 30 min, qNPA probes were added, and samples were incubated at 95C for 10 min to begin the detection process by denaturing the target RNA, dissociating the duplexes and secondary structure hybridization. At the conclusion of the hybridization period, S1 nuclease reagent was added to each sample to digest all nonprotected nucleotides at 50C for 60-90 min. […]

SMILES | AC50 | outcome
CCCC1COC(Cn2cncn2)(c2ccc(Cl)cc2Cl)O1 (stereo not given) | 3.01 µM (active) | 
O=C(O)c1nc(Cl)ccc1Cl | 6.11 µM (active) | inactive
COP(=S)(OC)Oc1nc(Cl)c(Cl)cc1Cl | 6.12 µM (active) | 
COC(=O)C(C)Oc1ccc(Oc2ccc(Cl)cc2Cl)cc1 (stereo not given) | 3.97 µM (active) and 4.91 µM (active) | inactive
C=CC1(C)OC(=O)N(c2cc(Cl)cc(Cl)c2)C1=O (stereo not given) | 0.828 µM (active) | 
CCCCC(CC)COC(=O)c1ccccc1C(=O)OCC(CC)CCCC (stereo not given) |  | inactive
COc1nc(C)nc(NC(=O)NS(=O)(=O)c2ccccc2CCC(F)(F)F)n1 | 2.44 µM (active) | inactive
N#Cc1nn(-c2c(Cl)cc(C(F)(F)F)cc2Cl)c(N)c1S(=O)C(F)(F)F (stereo not given) |  | inactive
CCCCOC(=O)c1ccccc1C(=O)OCCCC | 3.87 µM (active) | inactive
CC1=C(C(=O)Nc2ccccc2)SCCO1 | 7.64 µM (active) | 
Cc1c(F)c(F)c(COC(=O)C2C(/C=C(\Cl)C(F)(F)F)C2(C)C)c(F)c1F (stereo not given) |  | inactive
C=CCC1=C(C)[C@@H](OC(=O)[C@@H]2[C@@H](C=C(C)C)C2(C)C)CC1=O |  | inactive
CCOC(=O)CC(SP(=S)(OC)OC)C(=O)OCC (stereo not given) | 3.97 µM (active) | 
CCOP(=S)(OCC)SCn1c(=O)oc2cc(Cl)ccc21 |  | inactive
N#CC(CCc1ccc(Cl)cc1)(Cn1cncn1)c1ccccc1 (stereo not given) | 1.89 µM (active) | 
CCOC(=O)C(Cl)Cc1cc(-n2nc(C)n(C(F)F)c2=O)c(F)cc1Cl (stereo not given) |  | inactive
CC(C)Oc1cc(-n2nc(C(C)(C)C)oc2=O)c(Cl)cc1Cl | 2.19 µM (active) | 

SMILES | AC50 | outcome
CCNc1nc(Cl)nc(NCC)n1 |  | inactive
COc1nc(NC(C)C)nc(NC(C)C)n1 |  | inactive
CCNc1nc(Cl)nc(NC(C)C)n1 | 1.62 µM (active) | 
CCCCNC(=O)n1c(NC(=O)OC)nc2ccccc21 |  | inactive
CCCN(CCC)c1c([N+](=O)[O-])cc(S(N)(=O)=O)cc1[N+](=O)[O-] |  | inactive
O=C(O)COc1nc(Cl)c(Cl)cc1Cl |  | inactive
Cc1ccc(-c2c(Cl)nc(C#N)n2S(=O)(=O)N(C)C)cc1 |  | inactive
COC(=O)c1ccccc1C(=O)OC |  | inactive
COc1nc(C)nc(NC(=O)NS(=O)(=O)c2ccccc2Cl)n1 | 0.00149 µM (active) | inactive
Fc1ccc(Oc2ccnc3cc(Cl)cc(Cl)c23)cc1 | 5.01 µM (active) | 
O=C(Nc1ccccc1)Nc1ccnc(Cl)c1 | 8.16 µM (active) | 
C#CCOS(=O)OC1CCCCC1Oc1ccc(C(C)(C)C)cc1 (stereo not given) | 1.9 µM (active) | 
COc1ccc(C(c2ccc(OC)cc2)C(Cl)(Cl)Cl)cc1 | 17.3 µM (active) | 
CNC(=O)ON=CC(C)(C)SC |  | inactive
CON(C)C(=O)Nc1ccc(Cl)c(Cl)c1 | 0.752 µM (active) | 
CC1COC(Cn2cncn2)(c2ccc(Oc3ccc(Cl)cc3)cc2Cl)O1 (stereo not given) |  | inactive
CCCCNC(=O)OCC#CI | 0.591 µM (active) | inactive
